# Bioassay records (PubChem)
# A selection: hits, their analogues and other compounds. The true share with any hit is near 3.3%.
# UHRF1 MBD2 ctr: blocks human UHRF1 binding to methylated DNA; Q96T88; UHRF1 binding to methylated oligo, TR-FRET; inhibition, % at 4.4 µM; actives 0.75% (n = 370,000); in the data active = inhibition above about 21%;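 note: UHRF1 SRA domain binding a hemimethylated CpG hairpin DNA probe; 0% = median of test compound wells and 100% = reference inhibitor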
# PRMT1 FP inh: PRMT1 (human) inhibition, primary screen | AID 652257 | inhibition, % at 2.79 µM | recombinant PRMT1, activity-based probe fluorescence polarization | Q99873 | actives 1.3% (n = 370,000);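 active = inhibition above about 21% made by adding two undisclosed values, limit read from the data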
# Target sequence (Q99873 whole entry, looked up): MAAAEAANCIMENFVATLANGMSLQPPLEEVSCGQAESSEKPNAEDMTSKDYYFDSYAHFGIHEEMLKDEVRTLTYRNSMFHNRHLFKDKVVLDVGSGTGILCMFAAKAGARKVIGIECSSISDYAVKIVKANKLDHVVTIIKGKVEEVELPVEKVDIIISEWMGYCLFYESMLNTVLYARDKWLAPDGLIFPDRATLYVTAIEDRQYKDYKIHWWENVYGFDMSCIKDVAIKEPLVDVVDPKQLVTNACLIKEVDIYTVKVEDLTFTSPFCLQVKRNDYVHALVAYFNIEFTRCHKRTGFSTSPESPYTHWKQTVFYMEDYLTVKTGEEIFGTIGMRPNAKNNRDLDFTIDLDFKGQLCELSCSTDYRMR
# MBD2 DNA inh: blocks human MBD2 binding to methylated DNA; TR-FRET, MBD2 binding to methylated oligonucleotide; Q9UBB5; actives 0.31% (n = 370,000); inhibition, % at 4.4 µM; in the data active = inhibition above about 13%
# M18AAP inhibitor: PfM18AAP enzyme inhibition. recombinant PfM18AAP, H-Glu-NHMec fluorogenic cleavage. inhibition, % at 7.35 µM. actives 1.2% (n = 290,000);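 active = inhibition above the campaign mean inhibition over all tested compounds plus 3 SD, cut at about 28% in these data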;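 note: 0% = plate median of test compound wells and 100% = 2 mM ZnCl2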
# PfGluPho inh: PfG6PD (Plasmodium falciparum) enzyme inhibition. PfGluPho enzyme, NADPH resazurin-diaphorase fluorescence. inhibition, % at 20 µM. actives 0.78% (n = 350,000);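 active = inhibition reaching at least a set limit at 20 µM in the primary screen, cut at about 59% in these data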;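 note: 0% = DMSO wells with substrate and 100% = DMSO wells lacking glucose-6-phosphate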
# An asterisk follows results filed as active; nt = not tested or not shown.
SMILES,UHRF1 MBD2 ctr,PRMT1 FP inh,MBD2 DNA inh,M18AAP inhibitor,PfGluPho inh
CCN(Cc1ccccc1)C(=O)Nc1c(Cl)cccc1Cl,1.0,2.3,6.3,nt,nt
CN(C1=C(NC(=O)c2ccccc2)C(=O)c2ccccc2C1=O)C1CCS(=O)(=O)C1 (stereo not drawn),-9.5,7.3,-11.8,12.5,nt
CCCC1CCC2(CC1)CCC2OC(=S)Nc1ccccc1C(F)(F)F (stereo not drawn),-2.5,-3.3,-9.3,nt,nt
Cc1ccc(S(=O)(=O)c2nc(-c3ccco3)oc2SCC(N)=O)cc1,-2.1,21.4*,-0.5,-11.7,8.6
COc1ccc(CNC(=O)N[C@@H](CC(C)C)C(=O)O)cc1OC,25.7*,6.1,10.6,-3.5,-3.9
O=[N+]([O-])c1ccc(N2CCN(C(=S)c3cccc([N+](=O)[O-])c3)CC2)cc1,3.0,2.0,0.6,10.1,68.2*
CCOc1ccccc1NC(=O)Nc1ccncc1,3.6,-1.8,2.5,2.1,4.9
O=C(NC1CCCC1)c1n[nH]c2ccccc12,45.4*,-0.4,-4.6,-1.9,14.3
CCOc1ccccc1/C=N/n1c(COc2ccccc2)n[nH]c1=S,-0.1,13.6,-0.1,31.2*,27.7
O=C(Nc1sc2c(c1C(=O)O)CCC2)c1ccccc1Cl,-2.5,-1.6,0.2,-4.1,7.1
COCCNC(=O)/C(C#N)=C/c1ccc(-c2ccc(S(=O)(=O)N3CCOCC3)cc2)o1,69.1*,2.6,-5.3,-3.6,1.4
CC(C)c1ccc(/C=C2\C(=O)N(CCN3CCOCC3)C(=S)N2C)cc1,21.7*,-3.4,-2.6,-2.7,28.5
CC(CNC(=O)c1ccc(C#N)cc1)NC(=O)c1ccc(C#N)cc1 (stereo not drawn),-2.4,-4.7,-4.1,-4.6,6.9
COC(=O)C1=C(O)/C(=C\c2ccc(OCC(=O)Nc3ccccc3OC)cc2)N=C1C,2.1,3.2,-6.5,6.5,18.3
Cn1c(=O)[nH]c(=O)c2c1ncn2CCN1CCOCC1,2.0,-0.7,-6.8,-3.7,-1.1
CC(=O)Nc1ccc(NC(=O)COC(=O)c2n[nH]c3ccccc23)cc1,32.2*,1.6,-2.1,5.7,-19.7
CC(=O)C1=C(C)NC(SCC(=O)c2ccc(Cl)cc2)=C(C#N)C1CC(C)C (stereo not drawn),2.0,4.5,-0.5,-5.8,40.6
CC1CCN(C(=O)COC(=O)c2ccc(=O)n(Cc3ccccc3)n2)CC1,7.2,1.3,1.0,nt,-8.1
COCCNc1ncnc2c1ncn2[C@H]1CN(Cc2cccs2)C[C@@H](CO)O1,-0.2,5.9,7.7,nt,nt
CCOC(=O)Cc1csc(NC(=O)c2c(C)noc2C)n1,24.0*,1.9,8.3,-1.1,-18.5
Nc1nc(=S)c2ncn(C3OC(CO)C(O)C3O)c2[nH]1 (stereo not drawn),7.2,23.1*,4.9,25.9,51.8
O=c1[nH]c(=S)[nH]c2nc(-c3ccccc3)cnc12,6.0,12.6,-1.1,nt,-10.2
Clc1ccc(/C=N/c2c(-c3ccco3)nc3ccccn23)cc1,3.8,14.4,2.0,13.8,31.4
CCN(CC(=O)NCc1ccc(F)cc1)C(=O)COc1ccc2ccccc2c1,-1.8,-0.2,-2.2,-1.0,10.8
CC(CNC(=O)CCc1nnc(CCC2CCCCC2)o1)c1ccccc1 (stereo not drawn),32.7*,-4.0,0.3,-9.7,-15.6
SMILES,UHRF1 MBD2 ctr,PRMT1 FP inh,MBD2 DNA inh,M18AAP inhibitor,PfGluPho inh
CCOC(=O)[C@@]12CN(C(=O)OC(C)(C)C)CC=C1N(Cc1ccc(OC)cc1)C(=O)[C@H]2CC(=O)NCC1CCCCC1,-0.7,1.1,2.0,nt,nt
CC(C)CNS(=O)(=O)c1ccc(OCC(=O)NCc2ccco2)cc1,-1.3,2.1,0.3,0.8,-19.2
CC(C)C[C@@H](CNCC(=O)[C@H](Cc1c[nH]c2ccccc12)NC(=O)c1[nH]cnc1C(=O)N[C@@H](C)CN)NC(=O)c1nc[nH]c1C(=O)N[C@@H](C)C(=O)O,22.1*,1.7,8.1,nt,14.3
CC(OC(=O)Cn1[nH]c(=O)c2ccccc2c1=O)C(=O)Nc1ccc(F)cc1Cl (stereo not drawn),49.8*,-1.4,13.0,nt,-1.0
Cc1ccc(/C=N/NC(=O)CSc2nc3ccccc3s2)o1,-5.0,2.2,-2.9,-1.6,41.2
O=c1ccc2ccc(OCc3ccccc3)cc2o1,-0.2,-6.1,0.6,2.3,-7.5
CCOc1ccc(/C=N/NC(=O)Cc2csc(Nc3cccc(C(F)(F)F)c3)n2)c(OCC)c1,-6.1,-0.3,-5.3,0.5,12.1
Cc1nc(Cl)cc(N/N=C/c2ccc(O)cc2O)n1,-1.6,5.8,-2.0,31.1*,-12.4
